Source: PubChem BioAssay (several laboratories)
This is a sample that favours compounds with a hit; in the whole collection about 3.9% have one here.
GDH-TPI counter-1 = counter-screen for M. tuberculosis FBA inhibitors: GDH-TPI coupled enzymes | actives 1.2% (n = 360,000) | inhibition, % at 4.8 µM | GDH-TPI coupled enzyme counterscreen, NADH absorbance | AID 588335; in the data active means inhibition above about 30%
Vc quorum ag = quorum light induction in luxS cqsA deficient V. cholerae; V. cholerae BH1578 lux reporter, luminescence, 6 h; activation, % at 18.7 µM; actives 0.16% (n = 350,000); in the data active means activation mostly above about 9.7%, no sharp cut-off
FBA Mtb inh = inhibitors of M. tuberculosis fructose-bisphosphate aldolase | actives 2.3% (n = 360,000) | purified M. tuberculosis FBA, fluorescence read-out | P9WQA3 | inhibition, % at 1 µM
Target sequence (P9WQA3 whole entry, looked up): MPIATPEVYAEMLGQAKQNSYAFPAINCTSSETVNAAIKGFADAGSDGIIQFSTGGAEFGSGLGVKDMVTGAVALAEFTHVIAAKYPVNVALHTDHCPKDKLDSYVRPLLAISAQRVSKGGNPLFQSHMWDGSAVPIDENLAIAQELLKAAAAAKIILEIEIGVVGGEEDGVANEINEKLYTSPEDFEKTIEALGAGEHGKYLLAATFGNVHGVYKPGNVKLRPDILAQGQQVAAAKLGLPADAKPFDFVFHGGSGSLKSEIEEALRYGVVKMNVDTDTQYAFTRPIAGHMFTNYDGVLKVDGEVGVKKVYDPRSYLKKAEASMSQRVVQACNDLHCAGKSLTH
CCHF vOTU inh = blocks the CCHF virus ovarian tumor domain protease. CCHFV vOTU protease, Pep-AMC fluorescence. AID 651958. inhibition, % at 11.5 µM. actives 0.55% (n = 370,000); in the data active means inhibition above about 30%
Mtb FBA inh conf = confirmation of M. tuberculosis fructose-bisphosphate aldolase inhibitors. shares compounds with FBA Mtb inh. purified M. tuberculosis FBA, fluorescence read-out. inhibition, % at 1 µM. actives 78% (n = 5,600). AID 651616
GDH-TPI counter-2 = inhibits GDH-TPI coupling enzymes, flagging Mtb FBA hits; GDH-TPI coupled enzyme counterscreen, fluorescence; actives 81% (n = 5,600); shares compounds with FBA Mtb inh; inhibition, % at 1 µM; AID 652141; in the data active means inhibition above about 10%
Hits are given with their value. Unless noted, no stated cut-off is given here; in the data, active means inhibition above about 27%; inactive means the rest.

What do the screens show for `COCCNC(=O)/C(C#N)=C/c1c(N2CCN(c3ccc(OC)cc3)CC2)nc2c(C)cccn2c1=O`?
GDH-TPI counter-1: inactive; Vc quorum ag: inactive; FBA Mtb inh: 80; CCHF vOTU inh: inactive; Mtb FBA inh conf: 73; GDH-TPI counter-2: 58

How did C=CCn1cc(-c2cccc(Cl)c2)cc(C#N)c1=O do in these assays?
GDH-TPI counter-1: inactive; Vc quorum ag: inactive; FBA Mtb inh: 28; CCHF vOTU inh: inactive; Mtb FBA inh conf: 69; GDH-TPI counter-2: 48

What do the screens show for `Cc1cc(C)nc(NC(=O)Cc2cccs2)n1`?
GDH-TPI counter-1: inactive; Vc quorum ag: inactive; FBA Mtb inh: 32; CCHF vOTU inh: inactive; Mtb FBA inh conf: 113; GDH-TPI counter-2: 87

How did O=c1oc(CCCO)cc2ccc(C#Cc3cccnc3)cc12 do in these assays?
GDH-TPI counter-1: inactive; Vc quorum ag: inactive; FBA Mtb inh: 53; CCHF vOTU inh: inactive; Mtb FBA inh conf: 45; GDH-TPI counter-2: 37

Results for CCOC(=O)c1oc2nc3c(cc2c1N)COC(C)(C)C3 ?
GDH-TPI counter-1: inactive; Vc quorum ag: inactive; FBA Mtb inh: 45; CCHF vOTU inh: inactive; Mtb FBA inh conf: inactive; GDH-TPI counter-2: 17

What do the screens show for `CCn1c(-c2sc(-c3ccccc3)nc2C)n[nH]c1=S`?
GDH-TPI counter-1: inactive; Vc quorum ag: inactive; FBA Mtb inh: inactive; CCHF vOTU inh: inactive

Results for O=[N+]([O-])c1ccccc1S(=O)(=O)Nc1ccc(-c2ccc(N3CCOCC3)nn2)cc1 ?
GDH-TPI counter-1: inactive; Vc quorum ag: inactive; FBA Mtb inh: 53; CCHF vOTU inh: inactive; Mtb FBA inh conf: active; GDH-TPI counter-2: active

Results for N#Cc1ccc(-c2ccc(OCC3CNC(=O)O3)cc2)cc1 (stereo not given) ?
GDH-TPI counter-1: inactive; Vc quorum ag: inactive; FBA Mtb inh: 44; CCHF vOTU inh: inactive; Mtb FBA inh conf: active; GDH-TPI counter-2: active

What do the screens show for `COc1ccc2c(COC(=O)c3n[nH]c4ccccc34)cc(=O)oc2c1`?
GDH-TPI counter-1: inactive; Vc quorum ag: inactive; FBA Mtb inh: 35; CCHF vOTU inh: inactive; Mtb FBA inh conf: 124; GDH-TPI counter-2: 107

Results for O=C1NCCCC2c3c(cc(Br)c(O)c3Br)OC12N1CCOCC1 (stereo not given) ?
GDH-TPI counter-1: inactive; Vc quorum ag: inactive; FBA Mtb inh: inactive; CCHF vOTU inh: inactive

How did CCCCCc1c(O)c2ccccc2[nH]c1=O do in these assays?
GDH-TPI counter-1: inactive; Vc quorum ag: inactive; FBA Mtb inh: 29; CCHF vOTU inh: inactive; Mtb FBA inh conf: 62; GDH-TPI counter-2: 51

How did O=c1[nH]c(=S)[nH]c2nc(-c3cccs3)cc(C(F)(F)F)c12 do in these assays?
GDH-TPI counter-1: inactive; Vc quorum ag: inactive; FBA Mtb inh: 32; CCHF vOTU inh: inactive; Mtb FBA inh conf: 94; GDH-TPI counter-2: 76

What do the screens show for `O=C(NC1CCN(Cc2ccccc2)CC1)c1ccccc1`?
GDH-TPI counter-1: inactive; Vc quorum ag: inactive; FBA Mtb inh: inactive; CCHF vOTU inh: inactive

How did Cc1ccc(C)c(NC(=O)CSc2nnc(C3CCCCC3)o2)c1 do in these assays?
GDH-TPI counter-1: inactive; Vc quorum ag: inactive; FBA Mtb inh: inactive; CCHF vOTU inh: inactive

How did Cc1cccc(C)c1NC(=O)COC(=O)C1CC1 do in these assays?
GDH-TPI counter-1: inactive; Vc quorum ag: inactive; FBA Mtb inh: inactive; CCHF vOTU inh: inactive

What do the screens show for `COc1ccc(Cn2cc(Cn3c4ccccc4c(=O)n3C(C)C)nn2)cc1`?
FBA Mtb inh: 104.7; CCHF vOTU inh: inactive; Mtb FBA inh conf: 76.9; GDH-TPI counter-2: 55.1

What do the screens show for `COc1ccc(Cl)cc1CC1(C)C(=O)Nc2c(Cl)cccc21` (stereo not given)?
GDH-TPI counter-1: inactive; Vc quorum ag: inactive; FBA Mtb inh: inactive; CCHF vOTU inh: inactive

How did CCC1CCCCN1Cc1c(O)ccc2c(=O)c(-c3ccccc3OC)coc12 (stereo not given) do in these assays?
GDH-TPI counter-1: inactive; Vc quorum ag: inactive; FBA Mtb inh: 83; CCHF vOTU inh: inactive; Mtb FBA inh conf: 43; GDH-TPI counter-2: 31

What do the screens show for `COc1ccccc1NC(=O)CSc1nncs1`?
GDH-TPI counter-1: inactive; Vc quorum ag: inactive; FBA Mtb inh: inactive; CCHF vOTU inh: inactive

How did CC(OC(=O)c1ccccc1NCc1ccco1)C(=O)Nc1ncc(Cl)cc1Cl (stereo not given) do in these assays?
GDH-TPI counter-1: inactive; Vc quorum ag: inactive; FBA Mtb inh: 57; CCHF vOTU inh: inactive; Mtb FBA inh conf: inactive; GDH-TPI counter-2: inactive

How did O=C(Cn1c(=O)oc2cc(S(=O)(=O)N3CCCC3)ccc21)NC1CCCCC1 do in these assays?
GDH-TPI counter-1: inactive; Vc quorum ag: inactive; FBA Mtb inh: inactive; CCHF vOTU inh: inactive

What do the screens show for `CCN1CCN(CCCNC(=O)c2cc3c(=O)[nH]c4ccccc4c3s2)CC1`?
GDH-TPI counter-1: inactive; Vc quorum ag: inactive; FBA Mtb inh: 89; CCHF vOTU inh: inactive; Mtb FBA inh conf: inactive; GDH-TPI counter-2: inactive

How did Cc1nc2ccccn2c1C(=O)NC1CCCCC1 do in these assays?
GDH-TPI counter-1: inactive; Vc quorum ag: inactive; FBA Mtb inh: inactive; CCHF vOTU inh: inactive

What do the screens show for `CC(C)CC1C(C#N)=C(N)OC2=C1C(=O)CC(c1ccccc1)C2` (stereo not given)?
GDH-TPI counter-1: inactive; Vc quorum ag: inactive; FBA Mtb inh: inactive; CCHF vOTU inh: inactive

Results for COc1ccc(CN(C(=O)c2ccc3c(c2)OCCO3)C(C(=O)NC2CCCCC2)c2ccc3ncccc3c2)cc1 (stereo not given) ?
GDH-TPI counter-1: inactive; Vc quorum ag: inactive; FBA Mtb inh: inactive; CCHF vOTU inh: inactive

Results for O=C(CSCc1nc2scc(-c3cccs3)c2c(=O)[nH]1)Nc1ccccn1 ?
GDH-TPI counter-1: inactive; Vc quorum ag: inactive; FBA Mtb inh: 34; CCHF vOTU inh: inactive; Mtb FBA inh conf: inactive; GDH-TPI counter-2: inactive

Results for C=CCOC(=O)COc1ccc2c3c(c(=O)oc2c1)CCCC3 ?
GDH-TPI counter-1: inactive; Vc quorum ag: inactive; FBA Mtb inh: 40; CCHF vOTU inh: inactive; Mtb FBA inh conf: 62; GDH-TPI counter-2: 41

What do the screens show for `Oc1ccc(-c2nccs2)cc1`?
GDH-TPI counter-1: inactive; Vc quorum ag: inactive; FBA Mtb inh: 47.4; CCHF vOTU inh: inactive; Mtb FBA inh conf: 108.3; GDH-TPI counter-2: 86.2

Results for COc1ccc(CN2CCN(C(=O)c3cc(-c4cccnc4)nc4ccc(Cl)cc34)CC2)c(OC)c1OC ?
GDH-TPI counter-1: inactive; Vc quorum ag: inactive; FBA Mtb inh: inactive; CCHF vOTU inh: inactive

Results for Nc1ncc2c(n1)-c1ccoc1CC2 ?
GDH-TPI counter-1: inactive; Vc quorum ag: inactive; FBA Mtb inh: 36.4; CCHF vOTU inh: inactive; Mtb FBA inh conf: 124.8; GDH-TPI counter-2: 103.4

How did O=C1CC(C(=O)Nc2ccccc2C(=O)O)C(c2ccccc2)O1 (stereo not given) do in these assays?
GDH-TPI counter-1: inactive; Vc quorum ag: inactive; FBA Mtb inh: inactive; CCHF vOTU inh: inactive

Results for Oc1ccc(-c2nc(-c3ccc(O)c(O)c3)cs2)cc1 ?
GDH-TPI counter-1: inactive; Vc quorum ag: inactive; FBA Mtb inh: inactive; CCHF vOTU inh: inactive
